These results are taken from PubChem BioAssay AID1051 (The Scripps Research Institute Molecular Screening Center, 2008).

Structures are written as SMILES. The whole screen tested about 99,000 compounds, of which about 340 (0.34%) were called active. The list comes from a sample in which actives are over-represented; it also holds similar structures and randomly drawn compounds. A number with no mark means an inactive call. Cut-off read from the data, not from the text of the source: active = TR-FRET ratio above about 2300; inactive = the rest.

The nature of this test: signal artefacts in PPARgamma/SRC-1 readout – biochemical, TR-FRET emission ratio, artefact control for PPARgamma SRC-1 recruitment agonists, primary screen (AID 1051). The note with it: TR-FRET detection artefact counter-screen, at 8 µM, stronger effect = higher value.
Take `Cc1ccc(OC(=O)CCC(=O)Nc2ccc(Br)cc2)cc1`: the TR-FRET ratio is 1980. For `CC(C)CCN1C(=O)c2ccc(C(=O)Nc3cccc(S(N)(=O)=O)c3)cc2C1=O` the value was 1840. On to `COC(=O)c1onc(-c2c(OC)cc(OC)cc2OC)c1C(=O)OC`, for which the TR-FRET ratio is 1640. For the compound `Cn1c(N)c(C(=O)COC(=O)c2ccccc2NCc2ccco2)c(=O)n(C)c1=O`, the TR-FRET ratio was 1870. As for `CN(CCOc1ccc(Br)cc1)CC(=O)Nc1cccc(S(=O)(=O)NC2=NCCC2)c1`, the figure is 1830; as for `CCN(CC)S(=O)(=O)c1ccc(Cl)c(NC(=O)c2ccncc2)c1`, 1750; as for `CCC1CO/C(=C(\C(=C(Cl)Cl)N2CCOCC2)[N+](=O)[O-])N1` (stereo unspecified), 1830. For `CS(=O)(=O)N(CC(=O)NC1CCCC1)Cc1ccc(F)cc1` the value was 1700. As for `Cn1cc(CCC(=O)N2CCCC(C(=O)c3ccc(C(C)(C)C)cc3)C2)cn1` (stereo unspecified), the figure is 2020; as for `COc1ccc(C/C(C)=N/NC(=O)c2ccncc2)cc1`, 1920; as for `Cc1noc(C)c1COc1cccc(C(=O)Nc2cccnc2)c1`, 1740. `CC(=O)OC(COc1ccc(F)cc1)Cn1cnc2ccccc21` (stereo unspecified): the TR-FRET ratio was 1950. In the case of `COc1ccnc(Oc2ccccc2)n1`, the TR-FRET ratio was 1760. Consider `CCOC(=O)Cc1csc(NC(=O)CSc2ccc(Br)cc2)n1`, for which the TR-FRET ratio is 1780.

Turning to `CCc1ccccc1N1C(=O)C2C3CC(=O)C(c4ccccc43)C2C1=O` (stereo unspecified), the TR-FRET ratio is 1650. As for `CC(NC(=O)COC(=O)c1ccc2c(c1)OCO2)c1ccccc1` (stereo unspecified), the TR-FRET ratio is 1700.

In the case of `COc1ccc(NC(=O)COC(=O)c2ccncc2)c(OC)c1`, the TR-FRET ratio is 1980. With `COc1ccc(S(=O)(=O)N(C)C)cc1NC(=O)CSc1ncccn1`, the TR-FRET ratio is 1990. As to `O=S(=O)(Nc1cc(S(=O)(=O)N2CCOCC2)ccc1N1CCCC1)c1cccs1`, the TR-FRET ratio is 1650.

With `CNc1nccc(-c2ccc(Cl)cc2)c1C#N`, the TR-FRET ratio is 1880. For `Cc1ccc(-c2nc(-c3cccnc3)sc2CC(=O)Nc2ccc(C)c(Cl)c2)cc1` the value was 2930 (active); for `CCOC(=O)Cc1csc(SCc2cc(=O)oc3cc(O)ccc23)n1`, 1620. As for `COc1cc(NS(=O)(=O)c2ccc(NC(=O)c3ccc(S(=O)(=O)N4CCCCC4)cc3)cc2)ncn1`, the figure is 1650; as for `COc1ccc(/C=N/NC(=O)Cn2cc(C(F)(F)F)ccc2=O)cc1`, 1880; as for `Cc1nn(C)c(C(=O)NNC(=S)NC2CCCCC2)c1Cl`, 1630. As for `COCC(C)NC(=O)CSc1nc2nn(-c3ccccc3)c(=O)c-2c2n1CCCCC2` (stereo unspecified), the TR-FRET ratio was 1600. Regarding `Cc1cccc(NC(=O)c2ccc3ccccc3n2)n1`, the TR-FRET ratio was 2320 (active). Regarding `CC(OC(=O)c1ccc2ccccc2n1)C(=O)c1ccccc1` (stereo unspecified), the TR-FRET ratio was 1760. As for `Cn1c(=O)cc(SCC(=O)N2CCCC2)c2cc(Cl)ccc21`, the figure is 3640 (active); as for `CCOC(=O)c1c(C)[nH]c(=S)c(C#N)c1-c1ccccc1`, 1630.

On to `CCOC(=O)C1CCCN(C(=O)c2cccc(S(=O)(=O)N3CCOCC3)c2)C1` (stereo unspecified), for which the TR-FRET ratio was 1820. For `COc1cccc(NC(=S)NCc2ccccn2)c1` the value was 1990; for `Cc1cccc(NC(=O)c2sc(-c3ccccc3)nc2-c2ccc([N+](=O)[O-])cc2)c1`, 1770. For `S=c1[nH]nc(COc2ccccc2)n1-c1ccccc1` the value was 1980; for `CSc1nc2ccccc2c(=O)n1Cc1ccc(F)cc1`, 1720; for `CCc1[nH]nc(C(=O)N2CCCC(CNS(=O)(=O)c3cccs3)C2)c1C` (stereo unspecified), 1580. As for `Cc1cccc(-c2ncc(CN3CCC(CO)(CCCc4ccccc4)CC3)cn2)c1`, the TR-FRET ratio is 1880. As for `Cc1nn(C)c(C)c1S(=O)(=O)N1CCC(CO)(Cc2ccc(Cl)cc2)CC1`, the figure is 1980. For `CCn1c(COc2ccccc2)nnc1SCC(=O)NCc1ccco1` the value was 1770; for `O=S(=O)(c1ccc(-c2ccccc2)cc1)N1CCCC1`, 1580; for `C=CCn1c(=NC(=O)c2ccc(S(=O)(=O)N3CCCC3)cc2)sc2cc(NC(C)=O)ccc21`, 1920. In the case of `CCOC(=O)NC(=O)C(=CNc1cccc(OC)c1)C(=O)NC(=O)OCC`, the TR-FRET ratio was 1950. As to `CC(C)OC(=O)CN1CCN(c2ccc(Cl)cc2)CC1`, the TR-FRET ratio is 1890. On to `O=C(COC(=O)c1ccc(F)cc1)Nc1nc2ccc([N+](=O)[O-])cc2s1`, for which the TR-FRET ratio is 1760. For `CCOc1cnc(-c2c(-c3ccccc3Cl)noc2C)o1` the value was 1830; for `Fc1ccc(COc2cccc(-c3n[nH]c(=S)o3)c2)cc1`, 3340 (active); for `CNC(=O)NC(=O)C(OC(=O)c1cccc(S(=O)(=O)N2CCCCC2)c1)c1ccccc1` (stereo unspecified), 1550. For `Cc1cc(C)cc(C(=O)N(CCc2ccccc2)C2=CC3CCC(C2)N3C)c1` (stereo unspecified) the value was 1720. With `COc1ccc(Cc2nnc(NC(=O)Cc3cccs3)s2)cc1`, the TR-FRET ratio was 1780. Turning to `S=c1[nH]nc(-c2ccccc2)n1/N=C/c1c[nH]c2ccccc12`, the TR-FRET ratio was 1810. As for `Cc1ccccc1-c1n[nH]c(=S)n1/N=C/c1ccc(-c2ccccc2Br)o1`, the figure is 2950 (active).
